# Results: PubChem BioAssay (NCI)
# Where “and” joins values, the source holds several entries; their conditions need not be identical. Identical values can stand only once. Compounds without any hit were thinned out: in the full panel of roughly 79,000, 15% have a hit. Values without a mark were called inactive. Calls of active or inactive are those of the source. Cut-off read from the data, not from the text of the source: active = growth inhibition above about 70%; inactive = the rest.
# Tests used:
# [1] = NCI Yeast Anticancer Drug Screen. Data for the rad50 strain (AID 155);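 note: 0% = growth of vehicle-only cultures of the same strain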; conditions: S. cerevisiae rad50 strain growth inhibition, active compounds read high; at 50.0 µM unless noted
# Method in brief: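 Growth of the mutant yeast was measured after compound exposure and referenced to vehicle-treated cultures.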
# [2] = NCI Yeast Anticancer Drug Screen. Data for the mec2-1 strain (AID 157); conditions: S. cerevisiae mec2-1 strain, active compounds read high; at 50.0 µM unless noted
# Method in brief: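 Compounds were applied to mec2-1 yeast cells. Their growth was then compared with that of vehicle-treated cultures to give growth inhibition.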
# [3] = NCI Yeast Anticancer Drug Screen. Data for the sgs1 mgt1 strain (AID 161);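 note: 0% = growth of cultures given vehicle only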; conditions: S. cerevisiae sgs1 mgt1 strain, active compounds read high; at 50.0 µM unless noted
# Method in brief: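 Growth of a repair-deficient yeast mutant was monitored after compound treatment and expressed as inhibition relative to vehicle-treated cultures.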
# [4] = NCI Yeast Anticancer Drug Screen. Data for the cln2 rad14 strain (AID 165);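 note: 0% = growth equal to vehicle treated cultures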; conditions: S. cerevisiae cln2 rad14 strain, active compounds read high; at 50.0 µM unless noted
# Method in brief: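 Strain: cln2 rad14 yeast, altered in cell cycle control and DNA damage repair. Read-out: growth inhibition vs vehicle.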
# [5] = NCI Yeast Anticancer Drug Screen. Data for the bub3 strain (AID 167); conditions: S. cerevisiae bub3 mutant strain, active compounds read high; at 50.0 µM unless noted
# Method in brief: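 Whole-cell yeast assay. The mutant strain was incubated with compounds, and growth inhibition was determined by comparison with vehicle-treated cells.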
# [6] = NCI Yeast Anticancer Drug Screen. Data for the mlh1 rad18 strain (AID 175); conditions: S. cerevisiae mlh1 rad18 strain growth inhibition, active compounds read high; at 50.0 µM unless noted
# Method in brief: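 A repair-deficient yeast strain is exposed to test compound, and growth is scored relative to vehicle-treated controls.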
SMILES,growth inhibition [1],growth inhibition [2],growth inhibition [3],growth inhibition [4],growth inhibition [5],growth inhibition [6]
COc1ccc2c(c1)[n+](=O)c(C(=O)C/C(=N\NC(=O)C[N+](C)(C)C)C(=O)Nc1cc(Cl)ccc1Cl)c(C)n2O,-27.9%,-12.7%,-43.6%,9.3%,-23.1%,-23.4%
CCC(c1cccc(C(=O)O)c1)C(C(C)=O)c1ccc(O)cc1 (centres undefined),0.8%,-20.5%,-6.1%,-22.5%,4%,-5.05%
NC(=O)C(=CN1CC(=O)NC1=S)C(N)=O,-23.3%,-23.4%,-2.4%,9.85%,-9.05%,17.1%
CCCCCCCCC(=O)Nc1cccc(O)c1,-6.7%,-12.4%,-8.45%,-48.6%,-26.4%,-13.8%
O=[N+]([O-])c1cnccc1/C=C\c1ccccc1,4.5%,3.15%,-2.1%,-35.9%,-5.7%,12%
O=C(C[n+]1ccccc1CO)c1ccc(-c2ccccc2)cc1,26.2%,-6.4%,17.2%,-4.85%,6.5%,5.4%
Cc1cc([N+](=O)[O-])c(Nc2ccc(C)c(Cl)c2)c([N+](=O)[O-])c1,8.15%,36.7%,29.6%,-8.05%,52.1%,33.6%
CCOC(OCC)c1ccc(OC)c(OC)c1,13.5%,-5.3%,8.95%,-0.1%,3.45%,9.6%
COC1OC(CI)C(O)C(O)C1O (centres undefined),-6.05%,2.4%,-4.45%,-24.2%,37.8%,-16.7%
CCOC1=Nc2ccccc2C1(C)CCO (centres undefined),-45.5%,-13.2%,-23.1%,-62.2%,-5%,-4.3%
CCc1ccc2c(-c3ccccc3)c3c(-c4ccccc4)c4ccccc4c(-c4ccccc4)c3c(-c3ccccc3)c2c1,16.6%,7.3%,-5.8%,-28.4%,-8.15%,23.4%
COc1ccccc1/C=C\C#N,-9.2%,-6.1%,-6.45%,-28%,-29.2%,-13.4%
CC(=O)Nc1nnn(C)n1,-4.65%,-5.55%,0.8%,-39.5%,9.1%,-3.45%
O=C(CCCN1CCC2(CC1)CC(=O)N(N1CCOCC1)C2=O)c1ccc(F)cc1,-4.65%,6.1%,2.75%,4.5%,-3.4%,14.9%
CC1=C(N2CCOCC2)C(N2CCOCC2)C(C)C1=O (centres undefined),16.8%,-5.25%,-4.8%,13.7%,9.1%,3%
O=c1c2ccccc2[nH]c(=S)n1CCc1ccccn1,2.35%,6.9%,64.6%,8.55%,14.3%,-7.65%
CC(C)CN(CC(C)C)C(=O)c1ccccc1,2.3%,8.2%,1.1%,8.85%,4.9%,2.4%
Cc1ccc(OCC2OC(n3cnc4c(Cl)ncnc43)CC2Oc2ccc(C)cc2)cc1 (centres undefined),-1.2% and 20.8%,-10.2% and 3.5%,0.05% and 45%,-6.6% and 15.3%,-5.6% and 34%,-32.6% and -25.1%
Cc1ccc(N2C(=O)C3CSCN3C2=O)cc1 (centres undefined),31.2%,19.8%,6.85%,4.9%,9%,6.25%
Cc1cc(Nc2nnc(-c3cccnc3Oc3ccccc3)s2)ccc1Br,1.25%,-6.85%,-11.6%,16.7%,0.5%,-5.35%

SMILES,growth inhibition [1],growth inhibition [2],growth inhibition [3],growth inhibition [4],growth inhibition [5],growth inhibition [6]
CCCCOC(=O)/C=C/C(=O)OCCCC,-34.6%,9.6%,8.85%,4%,-0.45%,43.9%
CN(O)C(=O)CCC(NC(=O)CCC(N)C(=O)O)C(=O)NCC(=O)O (centres undefined),-25.4%,-9.3%,-11.9%,0.1%,1.6%,-51.8%
CC(=O)Nc1c(C)cc([N+](=O)[O-])c2ccccc12,-0.7%,-2.45%,-14.9%,-9.45%,8.05%,-13.3%
CS(C)=C(C(=O)c1ccccc1)/C(=C/C(=O)c1ccccc1)c1ccccc1,21.5%,26.2%,65%,36%,43.6%,79% (active)
CC(=O)NNC(=O)C(N)Cc1ccc(O)cc1 (centres undefined),13.5%,23.1%,40.5%,12.2%,2.95%,14.8%
O=C(/C=C\c1ccc(Cl)c(Cl)c1)/C=C/c1ccc(Cl)c(Cl)c1,25.5%,4.75%,26.4%,9.55%,39%,16.6%
COc1ccc2nc3ccccc3c(NCCC[N+](C)(C)[O-])c2c1[N+](=O)[O-],-6.4%,-16.4%,3.45%,-34.1%,-13.1%,-7.55%
CC(C)CC(Br)C(=O)NCC(=O)O (centres undefined),-25.1% and 5.2%,-55.1% and -6.55%,-27.9%,8.5%,-24.1%,-11% and -4.8%
Cn1ccnc1Sc1c([N+](=O)[O-])ncn1C,3.3%,5.95%,3.25%,29.3%,32.5%,10.4%
O=c1c2cc(O)c(O)cc2oc2cc(O)c(C3OC(CO)C(O)C(O)C3O)c(O)c12 (centres undefined),14.2%,1.1%,-27.7%,6.45%,-41.4%,-77.1%
NC(=O)N/N=C(/Cc1nc2ccc(C(=O)c3ccccc3)cc2[nH]c1=O)C(=O)Nc1ccc(C(F)(F)F)cc1[N+](=O)[O-],-7.85%,7.35%,-7.85%,0.8%,-33.6%,5.05%
BrC(Br)(Br)Br,74% (active),12.6%,31.8%,-19.6%,27.4%,57.2%
CC(=O)OC1=C2OC(=O)C3(C2C=CC=C1)C1C=CC=CC13 (centres undefined),-17.9%,1.3%,2.8%,-2.45%,-13.8%,-1.95%
CC1=NCC23CC(=O)C4C(CCC5(C)CC(O)CCC45C)C2CCC13 (centres undefined),0.85%,-0.95%,7.6%,-36.6%,20.4%,1.9%
CCC(C)(C)c1ccc(C(=O)OC)o1,4.1%,16.2%,-5.55%,-13.3%,-7.3%,-13.8%
CC(C)OC(=O)Nc1ccc(O)cc1,10.8%,-6.7%,-2.45%,-19.4%,-3.45%,-5.7%
CC(C)(C)NCCS,-17.1%,-34.9%,-32.4%,2.95%,-19.9%,-12.8%
CC(C)C(=O)Nc1nc2nc[nH]c2c(=O)[nH]1,11.6%,-23.6%,24.9%,12.8%,-7.95%,-22.9%
O=C1C(O)C(O)C(O)C(O)C1O (centres undefined),22.7% and -14.6%,20.5% and -17.2%,3.9% and -36.9%,15.9% and -12.3%,20.8% and -8.35%,19.7% and -3.55%
